# RE007 growth inh = less growth of the S. pombe RE007 Vpr strain. S. pombe RE007 Vpr strain, BacTiter-Glo ATP luminescence, 24 h. Potency, µM (highest dose often 92.2 µM), most hits filed as inhibitors. AID 651644. actives 0.21% (n = 360,000); active = well fitted falling curve with a large enough effect; inconclusive = small, poorly fitted or top-dose-only effect; inactive = no such curve, though single readings can be large or run the other way; note: nearly all actives have a fitted effect of over 50% in size
#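 Fission yeast strain RE007, carrying one chromosomally integrated HIV-1 vpr copy, was seeded at OD 0.01 in PMG+AL medium with 23 nL pinned compound. After 24 h at 30 °C and 99% humidity, viability was read by BacTiter-Glo luminescence.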
# Giardia FBPA inh = Giardia lamblia aldolase inhibition; Potency, µM (series often up to 59.6 µM), hits mostly inhibitors; purified Giardia FBPA; actives 0.71% (n = 290,000); A8B2U2; note: nearly all actives have a fitted effect of over 55% in size
# Target sequence (A8B2U2 whole entry, looked up): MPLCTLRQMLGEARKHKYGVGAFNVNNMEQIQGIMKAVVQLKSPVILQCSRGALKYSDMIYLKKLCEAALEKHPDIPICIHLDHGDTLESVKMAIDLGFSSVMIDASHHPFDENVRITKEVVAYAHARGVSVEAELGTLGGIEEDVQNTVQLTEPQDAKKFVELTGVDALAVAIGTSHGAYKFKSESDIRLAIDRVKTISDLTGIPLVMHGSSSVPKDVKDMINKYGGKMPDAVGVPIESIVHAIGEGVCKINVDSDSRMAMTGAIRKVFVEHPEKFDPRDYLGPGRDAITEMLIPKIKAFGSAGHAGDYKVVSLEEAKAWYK
#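 40 nM FBPA preincubated 10 min at RT with compound (up to 57.5 uM final), then substrate plus GAPDH/TPI/NAD/arsenate coupling and diaphorase/resazurin added. Fluorescence read after 20 min at RT, 525/598 nm.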
# TbPYK inhibitor = inhibitors of Trypanosoma brucei pyruvate kinase. Q57TT1. TbPYK enzyme, Kinase-Glo Plus ATP luminescence, 45 min. Potency, µM (doses to about 76.8 µM), hits mostly inhibitors. actives 0.12% (n = 410,000). AID 624173; note: nearly all actives have a fitted effect of over 50% in size
#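 Quantitative HTS: titrated library compounds versus trypanosomal pyruvate kinase in TEA buffer (pH 7.2) containing KCl, MgCl2, BSA and Tween-20. Reactions were initiated with ADP, 130 uM final. Kinase-Glo Plus luminescence was read after 45 min at RT.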
# FMDV inh = blocks foot and mouth disease virus. AID 1159524. Potency, µM (highest dose often 57.9 µM), actives largely listed as inhibitors. actives 1.2% (n = 410,000). FMDV antiviral cell-based qHTS; calls by dose curve; tested in HEK293T cells; note: read-out not given here; nearly all actives have a fitted effect of over 45% in size
# HCMV antiviral = blocks human cytomegalovirus replication; HFF cells, HCMV-luciferase reporter, 72 h; active compounds read low; actives 4.5% (n = 410,000); AID 1259415; activity change, negative = inhibition, % at 57.5 µM; in the data active = activity change below about -60%; inconclusive = no clear call, values can overlap the other calls; inactive = above about -39%
#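 Human foreskin fibroblasts infected with luciferase-reporter HCMV at MOI 1 PFU/cell, compounds at two doses. Luciferase measured 72 h post infection; normalized to buffer-only basal and Salinomycin (10uM) controls.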
# Sm TGR inh = inhibitors of Schistosoma mansoni thioredoxin glutathione reductase | Q962Y6 | purified TGR, DTNB reduction, TNB absorbance 405 nm | Potency, µM (doses to about 114 µM), hits mostly inhibitors | actives 3% (n = 360,000) | AID 485364; note: nearly all actives have a fitted effect of over 60% in size
#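 First, TGR (20 nM dispensed) and NADPH were mixed with compound. Second, a 15 min room-temperature incubation followed. Third, further NADPH and then DTNB were added to start the reaction. Finally, TNB absorbance was monitored kinetically.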
# Hits are given with their value; – = inactive; ? = inconclusive; · = no result given; ! = repeats disagree; [ ] = dose if it differs, or a comment. An excerpt weighted towards active compounds, which were near 7.7% of everything screened. Unless noted, calls come from the whole dose curve; as a rule, active = well fitted curve in the direction sought with a large enough effect; inconclusive = small, poorly fitted or top-dose-only effect, or another doubt; inactive = no such curve, though single readings can be large; an effect the other way counts as inactive or inconclusive.
SMILES,RE007 growth inh,Giardia FBPA inh,TbPYK inhibitor,FMDV inh,HCMV antiviral,Sm TGR inh
CC(C)(C)CC(C)(C)c1ccc(O)c(Cc2ccc(Cl)cc2Cl)c1,–,–,–,28µM,-86,·
O=C(O)c1ccc2nc(-c3cc4cc(Cl)ccc4oc3=O)[nH]c2c1,·,·,–,–,–,–
COC(=O)CSc1nc(N)c(C#N)c(-c2ccc(O)cc2)c1C#N,–,–,–,4µM,–,–
CN(C(=O)CSc1nc2ccccc2n1CC(=O)N(C)C1CCCCC1)c1ccccc1,·,·,–,–,–,–
C=CCn1c(SCC(=O)Nc2sccc2C(N)=O)nc2sc(C)c(C)c2c1=O,–,–,–,–,?,40µM
COc1ccc(/C=C/C(=O)OCn2c(SC)nnc(C)c2=O)cc1OC,–,–,–,–,–,28.2µM
CN(Cc1cnc2nc(N)nc(N)c2n1)c1ccc(C(=O)NC(CCC(=O)O)C(=O)O)cc1C(F)(F)F (stereo unspecified),–,·,–,–,-97,·
CCc1ccc(Cn2c(CNS(=O)(=O)c3ccc4c(c3)CCCC4)nc3cccnc32)cc1,·,·,–,–,–,–
COc1cc(/C=C(\C#N)c2nc3ccccc3[nH]2)cc(Cl)c1OCc1ccccc1Cl,·,·,–,?,-80,–
COc1ccc(Br)c(C(=O)Nc2cc3c(cc2N2CCOCC2)n(C)c(=O)n3C)c1,·,·,–,–,–,–
N#C/C(=C\c1ccccc1)C(=O)Nc1sc2c(c1C(N)=O)CCC2,·,·,–,–,–,–
COc1ccc(-c2nc(CS(=O)CC(=O)NC3CCCC3)c(C)o2)cc1 (stereo unspecified),–,–,–,–,–,?
CCc1ccc(NC(=O)CSc2nc3cc(C(=O)OC)ccc3c(=O)n2Cc2ccco2)cc1,–,–,–,–,–,–
Cc1ccc(C(=O)N[C@@H](C)CN2C3=NC[C@@H](Cc4ccccc4)N3C[C@H]2Cc2ccc(O)cc2)cc1Br,–,–,–,?,–,50µM
Cc1c(Cl)cccc1NC(=S)NCc1cccs1,–,–,–,–,-80,–
O=C(/C(=C/O)N=Nc1cccc(C(F)(F)F)c1)c1ccccc1,–,–,–,?,?,–
Cc1nnc(N/N=C/c2ccc([N+](=O)[O-])cc2)n1N,–,15.8µM,–,–,–,–
CCc1ccc2c(c1)C(NC(C)=O)C(=O)N2CCN1CCOCC1 (stereo unspecified),–,–,–,–,–,89µM
Cc1cccc(Nc2nnc(-c3ccc(C)c(S(=O)(=O)NCC4CCCO4)c3)c3ccccc23)c1 (stereo unspecified),·,·,–,–,?,–
Cc1ccccc1CCNC(=O)c1cc2cc(S(=O)(=O)N3CCCCC3)ccc2n1C,·,·,–,?,–,–
C[C@@H](c1ccccc1)N1C(=O)[C@H]2[C@H]3[C@H](O)[C@H](O)C/C(=N/OCc4ccccc4)[C@H]3CC[C@@H]2C1=O,·,–[12.9 µM],·,·,·,·
Cc1cccc(-c2nc(CN3CCCC(C(=O)NCc4ccc(Cl)cc4)C3)c(C)o2)c1 (stereo unspecified),·,·,–,?,–,–
Cc1cc(/C=C2\C(=O)NC(=O)N(c3ccc(Cl)cc3)C2=O)c(C)n1-c1sc2c(c1C#N)CCCC2,–,–,–,–,–,?
COc1cc(C(=O)NCC(c2ccc(N(C)C)cc2)N2CCc3ccccc32)cc(OC)c1OC (stereo unspecified),·,·,–,–,–,–
Cc1cccc(OCC(O)Cn2c(=N)n(CCN3CCCCC3)c3ccccc32)c1 (stereo unspecified),–,–,–,?,-62!,–
SMILES,RE007 growth inh,Giardia FBPA inh,TbPYK inhibitor,FMDV inh,HCMV antiviral,Sm TGR inh
OCC1OC(n2cnc3c(NCc4ccccc4O)ncnc32)C(O)C1O (stereo unspecified),–,·,–,–,-100,·
COc1cc(C2C(C#N)=C(N)Oc3cc(C)n(Cc4ccccn4)c(=O)c32)cc2c1OCO2 (stereo unspecified),·,–,·,·,·,–
NC(=S)NN=Cc1nccc2c(N)cccc12,–,·,–,–,–,·
O=C(NCc1ccc2c(c1)OCO2)c1cc2c(s1)CSC2,–,–,–,–,–,–
Cc1ncc2c(c1CNS(=O)(=O)N(C)C)CCN(C(=O)c1ccc(-c3ccc(F)cc3)cc1)C2,·,·,·,–,·,·
CSc1ncc(Cl)c(C(=O)Nc2cccc(C)c2)n1,–,–,–,–,–,–
COc1ccc(Nc2nnc(-c3ccc(C)c(S(N)(=O)=O)c3)c3ccccc23)cc1,·,·,–,–,?,–
COCCNC(=O)c1ccc(-c2nc(CS(=O)(=O)c3ccccc3)c(C)o2)cc1,·,·,–,–,–,22µM
CCN1CCN(c2ccc([N+](=O)[O-])cc2C=C2C(=O)NC(=O)NC2=O)CC1,–,–,22.4µM,–,–,12.6µM
Cc1cc(C)c(NC(=S)NC(NC(=O)c2ccccc2)C(Cl)(Cl)Cl)c(C)c1 (stereo unspecified),–,–,–,–,?,–
CC(C)OC(=O)c1ccc(NCc2cc(O)ccc2O)cc1,–,·,?,6.31µM,-62.7,·
CCC(C)[C@H]1CNC(=S)N1CCC12CC3CC(CC(C3)C1)C2 (stereo partly specified),–,–,–,–,-79,–
CC(CN(C)C)CN1c2ccccc2S(=O)(=O)c2ccccc21 (stereo unspecified),·,·,–,·,·,·
Cc1cc(C2(c3ccc(O)c(C)c3)C(=O)Nc3ccccc32)ccc1O,–,–,–,?,-80,–
O=[N+]([O-])c1ccc(NN=Cc2ccccc2O)nc1,–,·,–,–,-97.6,·
S=C(NCc1ccco1)Nc1ccccn1,–,–,–,–,?,14µM
Cc1nnc(N2CCN(c3cccc(C(F)(F)F)c3)CC2)c2c1nnn2Cc1ccccc1,·,·,–,?,–,–
O=C(CSc1nc(-c2ccccc2)[nH]c1-c1ccccc1)Nc1ccc2c(c1)OCO2,·,·,–,?,-109,–
Cc1cc(C(=O)NCCC2=CCCCC2)c(C)o1,–,–,–,–,–,22µM
O=S(=O)(NCCc1csc2nc(-c3ccc(Cl)cc3)nn12)c1ccc(Oc2ccccc2)cc1,·,·,–,–,–,–
COc1ccc(C(=O)NCCn2cc(SCc3ccc(C(F)(F)F)cc3)c3ccccc32)cc1OC,·,·,–,22µM,-62,–
Cc1cc(C)n(-c2cc(N3CCN(C(=O)c4cccc(Br)c4)CC3)ccc2[N+](=O)[O-])n1,–,–,–,14µM,–,–
Cc1ccc(CNC(=O)CN2C(=O)CCn3nc(-c4ccccc4)cc32)cc1,·,·,–,–,–,–
COc1cc(OC)c(OC)cc1CN1CCCC(c2nc(C)ncc2-c2ccc(F)cc2)C1 (stereo unspecified),·,·,·,–,·,·
CCNC(=S)N1CCNC(=O)C1CC(=O)OC (stereo unspecified),–,–,–,?,-72,–

# Bioassay records: PubChem, National Center for Advancing Translational Sciences (NCATS)
